# A selection: hits, their analogues and other compounds. The true share with any hit is near 6.3%.
# TGFb SMAD3 inh: qHTS for Inhibitors of TGF-b | actives 1.2% (n = 410,000) | HepG2 CAGA-GFP TGF-b/SMAD3 reporter, GFP fluorescence, 18 h; TGF-beta stimulated, 500 pg/mL final | Potency, µM (doses to about 46.1 µM), for the others: at the highest dose activity, negative = inhibition, usual class: inhibitors; note: % is set by controls: 0 for no effect and ±100 for the full control effect; nearly all actives have a fitted effect of over 65% in size
#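 HEPG2 CAGA-GFP, 1000 cells/well; 2 h settle, 37 C; cpd via pin tool; TGF-b 500 pg/mL final; 18 h, 37 C; GFP imaging ex488/em500-530; %Activity normalised to -TGF-b and +DMSO controls; CRC fit, curve class.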
# RORgamma inh: qHTS for inhibitors of ROR gamma transcriptional activity | Drosophila S2 Gal4-RORgamma UAS-luciferase reporter, 20 h | Potency, µM (titrated, usually from 53.6 µM), inactives show at the highest dose activity change, negative = inhibition, usual class: inhibitors | actives 5.4% (n = 310,000); note: % is set by controls: 0 for no effect and ±100 for the full control effect; nearly all actives have a fitted effect of over 60% in size
# Target sequence (P51450 whole entry, looked up, the tested form may be a part): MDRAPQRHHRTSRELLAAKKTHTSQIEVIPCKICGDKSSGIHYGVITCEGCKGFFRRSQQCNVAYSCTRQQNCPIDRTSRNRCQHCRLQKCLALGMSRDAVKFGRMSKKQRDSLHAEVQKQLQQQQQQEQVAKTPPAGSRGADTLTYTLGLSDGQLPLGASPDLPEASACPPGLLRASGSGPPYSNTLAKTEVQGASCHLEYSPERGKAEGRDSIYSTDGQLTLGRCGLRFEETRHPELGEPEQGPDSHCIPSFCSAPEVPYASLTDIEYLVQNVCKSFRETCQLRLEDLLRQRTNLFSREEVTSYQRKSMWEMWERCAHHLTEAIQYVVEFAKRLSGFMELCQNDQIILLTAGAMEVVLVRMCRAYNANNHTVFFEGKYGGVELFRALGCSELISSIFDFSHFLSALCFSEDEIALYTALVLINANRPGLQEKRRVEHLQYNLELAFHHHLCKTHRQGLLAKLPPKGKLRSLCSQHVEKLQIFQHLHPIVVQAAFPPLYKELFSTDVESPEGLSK
#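 Drosophila S2 cells stably expressing Gal4-DBD/mouse RORγ fusion under metallothionein promoter plus UAS-luciferase; compound 1 h, then 700 uM CuSO4 induction for 20 h at ambient temperature; inhibition read as reduced luminescence.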
# Gal4-VP16 FLuc: VP16 counterscreen qHTS for inhibitors of ROR gamma transcriptional activity; AID 2546, 2010; actives 3.5% (n = 310,000); Potency, µM (titrated, usually from 53.6 µM), for inactives: at the highest dose activity, negative = inhibition, hits mostly inhibitors; Drosophila S2 Gal4-VP16 UAS-luciferase, luminescence, 20 h;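 note: Gal4-VP16 expression switched on by copper sulfate through the metallothionein promoter; % is set by controls: 0 for no effect and ±100 for the full control effect; nearly all actives have a fitted effect of over 50% in size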
# HepG2 viability: qHTS for Inhibitors of TGF-b: Cytotox Counterscreen. HepG2 CAGA-GFP viability, ATP luminescence, 18 h. Potency, µM (highest dose often 46.1 µM), for inactives: at the top dose activity change, negative = cytotoxicity, actives largely listed as cytotoxic. actives 0.76% (n = 410,000)
#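 CellTiter-Glo luminescence gave cytotoxicity after 18 hours at 37 degrees C. The cells were HepG2 CAGA-GFP in 1% FBS DMEM, stimulated with 500 pg/mL TGF-beta after compound addition. %Activity was normalised to no-cell wells (complete cell-killing) and DMSO (no toxicity), and curves were fitted and classified.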
# ATXN2 expr inh: Primary qHTS for Inhibitors of ATXN expression; HEK-293 ATXN2-luciferase reporter, luminescence, 24 h; actives 0.72% (n = 360,000); Potency, µM (top dose mostly 57 µM), for inactives: at the top dose activity change, negative = inhibition, hits mostly inhibitors; note: % is set by controls: 0 for no effect and ±100 for the full control effect; nearly all actives have a fitted effect of over 55% in size
#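 qHTS (up to 57 uM final) was run with 24 h compound exposure of reporter cells at 37 °C. Each well was multiplexed: SteadyGlo luminescence measured ATXN2-luciferase expression after a fluorogenic Gly-Phe-AFC viability readout (25 uM final).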
# ATXN viability: Viability Counterscreen for Primary qHTS for Inhibitors of ATXN expression; S2 cells (HEK-293 line with an ATXN2-luciferase reporter) viability, CellTiter-Fluor protease fluorescence, 24 h; Potency, µM (series often up to 56.7 µM), most hits filed as cytotoxic; actives 0.49% (n = 400,000); AID 651635, 2014; note: nearly all actives have a fitted effect of over 40% in size
# An asterisk follows results filed as active; i = inactive; ? = inconclusive; . = not tested or not shown; [ ] = remark or other dose. Calls come from the whole dose curve; as a rule, active = well fitted curve in the direction sought with a large enough effect; inconclusive = small, poorly fitted or top-dose-only effect, or another doubt; inactive = no such curve, though single readings can be large; an effect the other way counts as inactive or inconclusive. Potency is the fitted concentration of half-maximal effect.
SMILES,TGFb SMAD3 inh,RORgamma inh,Gal4-VP16 FLuc,HepG2 viability,ATXN2 expr inh,ATXN viability
O=C(Nc1ccccc1)C1=C[C@H](c2ccccc2)C[C@H](OCCCCO)O1,-19%,.,.,-6%,58%,i
O=C(NC1=NCCS1)C1COc2ccccc2O1 (stereo not drawn),3%,6.3µM*,4.5µM*,-23%,2.5µM*,i
CC(C)[C@@H]1CC[C@@H](C)C[C@H]1OC(=O)C[n+]1cc(-c2ccc(Cl)cc2)n2c1CCCCC2,?,?,11µM*,-187%,?,?
COc1ccc(-n2c(=S)[nH]c3cc(C(=O)Nc4ccc(C)c(F)c4)ccc3c2=O)c(OC)c1,-19%,5µM*,13µM*,-8%,-26%,i
O=C1c2cccc3c([N+](=O)[O-])ccc(c23)C(=O)N1c1nccs1,-16%,5.6µM*,5µM*,-35%,?,i
COc1ccc(CNCCC(c2ccc(OC(C)C)cc2)c2ccccc2OC)cc1OC (stereo not drawn),?,-7%,3%,-99%,-27%,i
O=C(CCN1CCN(c2ccccc2)CC1)N/N=C/c1ccccc1O,?,2µM*,6.3µM*,1%,27µM*,i
O=C(Nc1ccccc1)C1=C[C@H](c2ccc(C(F)(F)F)cc2)C[C@H](OCc2ccc(CO)cc2)O1,13µM*,-5%,-4%,-32%,?,?
CC(O)(C#Cc1ccc2c(c1)N(c1nc(N)ncc1Cl)CC2)c1nccs1 (stereo not drawn),.,.,.,.,-17%,.
CC(C)(C)OC(=O)NCc1ccc(CNC(=O)c2[nH]cnc2C(=O)NCC(=O)OCc2ccccc2)cc1,-2%,-42%,22µM*,-1%,?,?
CC1CCN(S(=O)(=O)c2cn(CC(=O)Nc3cccc(C(F)(F)F)c3)c(=O)c3ccccc23)CC1,13µM*,.,.,-32%,-29%,?
O=C(NCc1nc2ccccc2[nH]1)C1=C[C@@H](c2ccc(Br)cc2)C[C@@H](OCc2ccc(CO)cc2)O1,13µM*,-31%,9%,-57%,0%,?
CN1CCN(C(=S)NC(=O)c2ccco2)CC1,-19%,3.5µM*,14µM*,21%,22%,i
Cc1ccc(-c2nc3cc(N)ccc3o2)cc1,-3%,?,?,-19%,-29%,i
CCOc1cc(S(=O)(=O)NCCc2c(C)[nH]c3ccc(C)cc23)ccc1F,?,.,.,-43%,?,?
COc1ccc(OCc2nnc(SCC(=O)Nc3ccc(C)cc3)o2)cc1,3%,-13%,-1%,-16%,3%,i
O=C(Cn1sc2ccccc2c1=O)Nc1ccc(F)cc1,18µM*,.,.,22µM*,?,.
Cc1ccc(NC(=O)c2nc[nH]c2C(=O)NC2CCN(C(=O)OC(C)(C)C)CC2)cc1,7%,.,.,10%,-4%,i
COc1cc(-c2nc(-c3ccccc3)c(-c3cccs3)[nH]2)cc(OC)c1OC,7%,-20%,-2%,-25%,41%,i
CCn1c(SCC(O)c2ccccc2)nnc1-c1ccccc1 (stereo not drawn),3%,23%,21%,-3%,27%,i
Cc1cc(NC(=O)Nc2nnc(N3CCCCC3)s2)ccc1Br,0%,.,.,11%,3%,i
S=C1NC[C@H](CC2CCCCC2)N1CCc1cccc2ccccc12,?,0.25µM*,0.63µM*,-32%,-33%,?
CN(Cc1ccccc1)C(=O)c1[nH]cnc1C(=O)N[C@@H](Cc1ccccc1)C(=O)OC(C)(C)C,?,?,?,-1%,0%,?
CCCCn1c(CN2CCN(c3ccccc3)CC2)nc2c1c(=O)n(C)c(=O)n2C,-18%,-7%,6.3µM*,-47%,?,?
CN(C)S(=O)(=O)c1cccc(NC(=S)Nc2ccc(Cl)cc2Cl)c1,?,20µM*,?,0%,-1%,i
SMILES,TGFb SMAD3 inh,RORgamma inh,Gal4-VP16 FLuc,HepG2 viability,ATXN2 expr inh,ATXN viability
CNC1C(O)C(OC2C(N)CC(N)C(OC3OC(CN)=CCC3N)C2O)OCC1(C)O (stereo not drawn),.,1%,1%,.,.,.
Cc1ccc(NC(=O)Nc2nnc(N(C)C3CCCCC3)s2)c(Cl)c1,-11%,.,.,1%,7%,i
O=C(C[n+]1cc(-c2ccc(Cl)cc2)n2c1CCCCC2)c1ccccc1,7%,-14%,-3%,-18%,24%,i
N#Cc1ccccc1OCCN1C(=O)c2ccccc2C1=O,21%,?,-1%,-4%,40%,i
Cc1cc(C)c(Cn2c3ccccc3c3cnn(CC(=O)N4CCCCC4)c(=O)c32)c(C)c1,-1%,.,.,9%,-1%,i
CCOC(=O)c1ccc(N2N=C(C)/C(=C/C=C/c3ccco3)C2=O)cc1,0%,42%,-11%,-19%,-7%,?
CCCn1c(=O)c2sccc2n2c(CCCC(=O)Nc3ccc(Oc4ccccc4)cc3)nnc12,18µM*,.,.,-40%,.,.
CCC(=O)N/N=C/c1ccc(-c2ccc(Cl)cc2)o1,5%,-44%,27%,0%,3%,i
O=C(Nc1cccc(Oc2ccccc2)c1)c1ccc(-n2cncn2)c2ccoc12,-3%,.,.,-24%,-24%,6.3µM*
COC(=O)C[C@@H]1C[C@@H]2c3cc(NC(=O)NC4CCCCC4)ccc3O[C@@H]2[C@H](CO)O1,3%,.,.,-12%,0%,i
Cc1cc(C)c(O)c(-c2n[nH]c3c2C(c2cccc(O)c2)N(Cc2ccco2)C3=O)c1 (stereo not drawn),?,?,?,-98%,-25%,28µM*
COc1ccc(CNC(=O)c2cnn(-c3ncc4c(n3)-c3ccccc3CC4)c2C)cc1OC,.,.,.,.,.,i
O=C(CS(=O)(=O)c1cccc2nsnc12)N1CCN(c2ccccc2F)CC1,16µM*,.,.,-66%,0%,i
CC(CCCC(C)(C)O)NC(=O)c1cc(COc2ccc3ncccc3c2)on1 (stereo not drawn),-52%,7.9µM*,5.6µM*,2%,-36%,?
COc1ccccc1CNC(=S)Nc1ccc(F)cc1,-9%,7.9µM*,6.3µM*,-9%,7%,i
Cc1nc2ccccc2nc1N/N=C/c1ccc(O)cc1,-6%,?,-23%,-16%,42%,i
S=C(NCc1ccc(Cl)c(Cl)c1)Nc1ccc2c(c1)OCO2,-2%,11µM*,?,-4%,0%,i
C=CCOc1c(Cl)cc(CNc2nccs2)cc1OC,-7%,5.6µM*,?,-22%,-17%,i
COc1cc(NC(=S)NC(=O)c2cc(C)cc(C)c2)ccc1NC(=O)c1cccs1,-1%,2µM*,1.8µM*,-3%,-5%,i

# Screening data from PubChem.
